Records with an inconclusive call do not appear. Activity calls are given as the source filed them. Calls follow the shape of the dose curve; as a rule, active = well fitted curve in the direction sought with a large enough effect; inconclusive = small, poorly fitted or top-dose-only effect, or another doubt; inactive = no such curve, though single readings can be large; an effect the other way counts as inactive or inconclusive.
Legend:
[1] = test system: Zika virus NS2B-NS3 protease (linked construct); test: Primary screen NINDS Rhodamine qHTS for Zika virus inhibitors (AID 1347160); also: nearly all actives have a fitted effect of over 55% in size; also: potency is read from the fitted curve at half-maximal effect
How it was run: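 Purified NS2B-NS3 protease with the NS2B hydrophilic domain joined by a flexible linker (25 nM) in 10 mM Tris-HCl pH 8.0, 0.01% Tween 20, preincubated 15 min at RT with compound; Rhodamine110 peptide substrate 1.5 µM; fluorescence change over 15 min; 4-parameter Hill fit.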

[2] = UWB1.289 Cancer Cell Toxicity qHTS against the NCATS CANVASS Library (AID 1347347); also: nearly all actives have a fitted effect of over 60% in size; also: potency is read from the fitted curve at half-maximal effect
How it was run: (§1)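 1000 cells/well seeded and rested 4 h at 37 °C before pin transfer of compounds in an 11-pnt series. Exposure 72 h at 37 °C/5% CO2; viability by CellTiter-Glo luminescence after 15 min at room temperature.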

[3] = Panc-1005 Cancer Cell Toxicity qHTS against the NCATS CANVASS Library (AID 1347349); also: nearly all actives have a fitted effect of over 60% in size; also: potency is read from the fitted curve at half-maximal effect
How it was run: as §1

[4] = SW1088 Cancer Cell Toxicity qHTS against the NCATS CANVASS Library (AID 1347350); also: nearly all actives have a fitted effect of over 75% in size; also: potency is read from the fitted curve at half-maximal effect
How it was run: as §1

[5] = U-118MG Cancer Cell Toxicity qHTS against the NCATS CANVASS Library (AID 1347351); also: potency is read from the fitted curve at half-maximal effect
How it was run: as §1

[6] = A2780 Cisplatin Sensitive Ovarian Cancer Cell Toxicity qHTS against the NCATS CANVASS Library (AID 1347353); also: nearly all actives have a fitted effect of over 60% in size; also: potency is read from the fitted curve at half-maximal effect
How it was run: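 A2780 cells, 750/well, settled 4 h at 37 °C, then treated with an 11-point compound series for 72 h. Viability was read as ATPLite luminescence after 10 min at room temperature, with bortezomib as control.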

[7] = UWB1.289-WTBRCA1 Cancer Cell Toxicity qHTS against the NCATS CANVASS Library (AID 1347354); also: potency is read from the fitted curve at half-maximal effect
How it was run: (§2)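 Cells at 1000/well were given compound 4 h after plating in an 11-point series. Viability was read by CellTiter-Glo luminescence after 72 h at 37 degrees C.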

[8] = HEK-293 Cancer Cell Toxicity qHTS against the NCATS CANVASS Library (AID 1347355); also: nearly all actives have a fitted effect of over 65% in size; also: potency is read from the fitted curve at half-maximal effect; as to outcome: series mostly up to about 46 µM
How it was run: as §2

[9] = test system: NAD(P)H diaphorase (Clostridium kluyveri); test: Diaphorse counterscreen qHTS: Assay Interference Panel against the NCATS CANVASS Library (AID 1347362)
How it was run: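 Clostridium kluyveri diaphorase in PBS with 0.01% Tween-20 was preincubated 15 min at room temperature in the dark with compounds (11-point series). Resorufin fluorescence (ex 525/20, em 598/25) was read 5 min after adding resazurin/NADH.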

[10] = KB-8-5-11 Cancer Cell Toxicity qHTS against the NCATS CANVASS Library (AID 1347364); also: nearly all actives have a fitted effect of over 75% in size; also: potency is read from the fitted curve at half-maximal effect
How it was run: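 KB-8-5-11 cells, 500/well in DMEM + 10% FBS, given compounds in an 11-point series. Incubated 72 h at 37 °C. Viability by CellTiter-Glo luminescence. Confirmation also run with 1 uM tariquidar.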

[11] = SDT Cancer Cell Toxicity qHTS against the NCATS CANVASS Library (AID 1347365); also: nearly all actives have a fitted effect of over 60% in size; also: potency is read from the fitted curve at half-maximal effect
How it was run: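 SDT dog glioma cells (500/well) exposed to an 11-point compound series for 72 hr at 37C, 5% CO2. Cytotoxicity read as ATP content by CellTiterGlo luminescence; bortezomib titration as control.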

[12] = target: Nuclear receptor subfamily 1 group I member 3 (Homo sapiens) (UniProt Q14994); test: qHTS for Constitutive Androstane Receptor (CAR) Antagonist screened against the NCATS CANVASS Library (AID 1347372); also: potency is read from the fitted curve at half-maximal effect
How it was run: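 HepG2 cells stably carrying hCAR and a CYP2B6-2.2kb luciferase reporter were exposed to compounds plus 50 nM CITCO for 24hr at 37C. CAR activity was read by ONE-Glo luminescence, with viability measured first by CellTiter-Fluor.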

[13] = qHTS for Hypoxia signaling pathway (HIF-1) antagonists against the NCATS CANVASS Library (AID 1347374); also: nearly all actives have a fitted effect of over 60% in size; also: potency is read from the fitted curve at half-maximal effect
How it was run: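 HRE-bla ME-180 cells in medium with 0.5% dialyzed FBS received compounds (11-point series) plus CoCl2 (60 uM addition stock) for 17 hrs at 37C. Beta-lactamase activity read with CCF4 (405 nm ex, 460/530 nm em); CellTiter-Glo viability measured in same wells.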

[14] = DH5-alpha competent E. coli microbial cell viability qHTS against the NCATS CANVASS Library (AID 1347377); details: outcome: dose series up to 46.1 µM unless noted
How it was run: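 DH5-alpha E. coli suspension was exposed to an 11-point compound series overnight at 37 °C. Viable cells quantified by ATP luminescence (BacTiter-Glo) after 20 min at room temperature.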

[15] = qHTS for H2AX Agonists against the NCATS CANVASS Library (AID 1347378);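 also: phospho-H2AX S139 level in CHO-K1 lysates by TR-FRET emission ratio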; also: potency is read from the fitted curve at half-maximal effect
How it was run: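 CHO-K1, 1000 cells/well, o/n 37C; cpd several conc, 3 hr 37C, 0.76% DMSO; lyse 30 min RT; cryptate anti-pH2AX(S139) + d2 anti-H2AX, 24 hr RT; HTRF 665/620.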

[16] = qHTS for Activators of p53 Stress Response Pathway screened against the NCATS CANVASS Library (AID 1347388)
How it was run: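 p53RE-bla HCT-116 cells (4000/well) were plated 5 h at 37C, exposed to compounds for 16 h at 37C over an 11-point concentration series, then loaded with CCF4 for 2 h at room temperature; 460/530 nm emission ratio read.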

[17] = qHTS assay for small molecule disruptors of mitochondrial membrane potential screened against the NCATS CANVASS Library (AID 1347389); also: nearly all actives have a fitted effect of over 60% in size; also: potency is read from the fitted curve at half-maximal effect
How it was run: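 HepG2 cells (2,000/well) plated overnight, then exposed to compounds in 11-point qHTS series for 1 h at 37C before 30 min Mito-MPS dye; depolarization read as fall in red aggregate (590 nm) to green monomer (535 nm) fluorescence.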

[18] = Secretion counterscreen for inhibitors of the SERCaMP assay screened against the NCATS CANVASS Library (AID 1347390);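 also: light from luciferase secreted into medium read as a measure of general secretion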; also: potency is read from the fitted curve at half-maximal effect
How it was run: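 SH-SY5Y-GLuc STOP cells; 4 h attach; cpds 0.001 - 77 uM (qHTS, 11 pts), 20 h 37C/5% CO2; coelenterazine in glow buffer; luminescence, 5 s exposure.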

[19] = qHTS for activators of dead-cell proteases activity screened against the NCATS CANVASS Library (AID 1347392);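 also: luminescence from protease leaking out of membrane-damaged cells cleaving impermeant substrate; rising signal means more cytotoxicity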; also: potency is read from the fitted curve at half-maximal effect
How it was run: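 HepG2 cells (2000/well) attached 18 h at 37C, then exposed 5 h to compounds (11-point qHTS). Dead-cell protease activity read as luminescence from cell-impermeant AAF-aminoluciferin substrate after 15 min at room temperature.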

[20] = qHTS for inhibitors of Wild type Zika virus screened against the NCATS CANVASS Library (AID 1347396); also: potency is read from the fitted curve at half-maximal effect
How it was run: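 Vero 766 (African green monkey) cells, 1000 per well, attached overnight, then compounds were added in an 11-point series before wild-type Zika virus infection. After 72 h at 37C, cell viability was read as CellTiter Glo luminescence.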

Measured: Potency

Chain of Nuclear receptor subfamily 1 group I member 3 (Homo sapiens) (Q14994 whole entry, looked up): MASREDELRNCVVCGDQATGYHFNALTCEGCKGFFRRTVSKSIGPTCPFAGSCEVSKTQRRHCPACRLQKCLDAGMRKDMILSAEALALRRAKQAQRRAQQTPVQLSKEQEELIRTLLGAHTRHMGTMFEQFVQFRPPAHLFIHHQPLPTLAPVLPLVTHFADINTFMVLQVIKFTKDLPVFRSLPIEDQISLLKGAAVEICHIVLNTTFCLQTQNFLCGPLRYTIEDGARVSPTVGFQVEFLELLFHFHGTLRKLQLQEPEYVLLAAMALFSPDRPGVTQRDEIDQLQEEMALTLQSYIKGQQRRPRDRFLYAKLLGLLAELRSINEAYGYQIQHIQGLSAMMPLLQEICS

O=Cc1ccc2n1C[C@@]1(OC2)O[C@H](CO)[C@@H](O)[C@@H]1O
inactive: all assays above

O=Cc1ccc2n1C[C@@]1(C[C@H](O)[C@@H](CO)O1)OC2
not listed: [17]
inactive: all other assays above

O=C(O)[C@@]12COC3(O)C1CCN1CC[C@H]3[C@@H]1c1c2[nH]c2ccccc12
not listed: [11]
inactive: all other assays above

O=C(O)Cc1c[nH]c2ccccc12
inactive: all assays above

COc1cc(/C=C/C(=O)O)ccc1O
not listed: [18]
inactive: all other assays above

C=C1C[C@@]23C=CC(=O)[C@@](C)(CCC(=O)Nc4c(O)ccc(C(=O)O)c4O)C2C[C@@H]1CC3 (stereo partly drawn)
active: [1] 27.7 µM
not listed: [13] | [14]
inactive: all other assays above

O=C1c2c(O)cc(O)cc2O[C@@H](c2ccc(O)cc2)[C@@H]1c1c(O)cc(O)c2c(=O)cc(-c3ccc(O)c(O)c3)oc12
active: [1] 3.92 µM
not listed: [14] | [16] | [17]
inactive: all other assays above

OCc1ccc2ocnc2c1
inactive: all assays above

CC(=O)O[C@@H]1C=C2C(=O)OC[C@]2(O)[C@@]2(C)CCCC(C)(C)[C@H]12
inactive: [9] | [16]
active: [1] 19.6 µM | [2] 10.6 µM | [3] 6.68 µM | [4] 5.3 µM | [5] 18.8 µM | [6] 1.32 µM | [7] 21.1 µM | [8] 8.33 µM | [10] 18.7 µM | [11] 13.2 µM | [13] 7.47 µM | [17] 18.6 µM | [18] 15.3 µM | [20] 26.1 µM

C=C[C@]1(C)CC[C@@H]([C@H](C)C(=O)OCC)O1
active: [1] 27.2 µM
not listed: [6] | [8] | [10] | [11] | [12] | [17]
inactive: all other assays above

Oc1ccc(C2c3c(O)cc(O)cc3[C@@H]3C(c4ccc(O)cc4)c4c(O)cc(O)cc4[C@H]23)cc1 (stereo partly drawn)
active: [1] 34.9 µM
not listed: [3] | [6] | [16] | [17]
inactive: all other assays above

C=C(C)C(=O)O[C@H]1C[C@H](C)[C@@H](OC(C)=O)CC[C@@]2(C)O[C@@H]2[C@H]2OC(=O)C(COC(C)=O)=C12
inactive: [9] | [14] | [15] | [17] | [19]
active: [1] 31.1 µM | [2] 6.66 µM | [3] 6.68 µM | [4] 8.41 µM | [6] 0.833 µM | [7] 7.47 µM | [8] 3.72 µM | [11] 6.62 µM | [18] 17.2 µM

CC1C(=O)C23CCC1C[C@@]21O[C@H]2C(C)(C)C=CC(=O)[C@@]23COC1=O (stereo partly drawn)
inactive: all assays above

CC1(C)C=Cc2c(ccc3c2OC[C@@H](c2ccc(O)cc2O)C3)O1
active: [1] 44 µM | [17] 14.8 µM
not listed: [4] | [6] | [13]
inactive: all other assays above

CO[C@H]1/C=C/CC[C@@H](S[C@@H]2O[C@H](CO)[C@@H](O)[C@H](O)[C@H]2O)CC(=O)O[C@@H](/C(C)=C/[C@H](C)C(=O)CCCC2CC(=O)NC(=O)C2)[C@@H](C)[C@@H]1O
active: [2] 2.98 µM | [3] 4.21 µM | [6] 1.05 µM | [8] 1.87 µM | [11] 1.18 µM | [12] 14.8 µM | [13] 2.11 µM | [18] 7.67 µM
inactive: [1] | [9] | [14] | [16] | [17] | [19] | [20]

C[C@@]12CCC[C@@](C)(C(=O)O)[C@H]1CC[C@]13C[C@H]4C[C@H](O[C@@]4(C)C1)[C@H]32
active: [1] 3.92 µM | [2] 7.47 µM
not listed: [7]
inactive: all other assays above

C=C1C[C@@]23C=CC(=O)[C@@](C)(CCC(=O)Nc4c(O)ccc(C(=O)O)c4O)C2C[C@@H]1CC3O (stereo partly drawn)
active: [1] 49.3 µM
not listed: [3]
inactive: all other assays above

CO[C@@H]1[C@H](O)[C@@H](C)O[C@@H](OC[C@H]2/C=C/C=C/C(=O)C(C)C[C@H](C)C(O[C@@H]3O[C@H](C)CC4(OC(=O)O[C@@H]4C)C3O)[C@@H](C)/C=C/C(=O)OC2C)[C@@H]1OC (stereo partly drawn)
active: [1] 49.3 µM
not listed: [8]
inactive: all other assays above

CC1(C)[C@H](Br)CC[C@]23C[C@]4(C)C(=O)CC12C[C@H]34
inactive: all assays above

C=C(NC(=O)c1csc(-c2nc3c(cc2O)-c2nc(cs2)C(=O)NC(C(C)O)C(=O)N/C(=C(\C)O)c2nc(cs2)C(=O)NC2c4nc(cs4)C(=O)NC(COC(=O)c4c5c6c(cccc6n4O)COC(=O)[C@@H](OC4C[C@](C)(O)[C@H](N(C)C)[C@H](C)O4)C2OC5)c2nc-3cs2)n1)C(N)=O (stereo partly drawn)
active: [1] 4.4 µM
not listed: [8] | [11] | [16] | [17] | [18]
inactive: all other assays above

CC(=O)NC[C@@H]1O[C@H](CC/C=C(C)/C(C)=C/C=O)[C@H](C)C[C@H]1O
active: [1] 49.3 µM
not listed: [6] | [11] | [18]
inactive: all other assays above

CC(C)=CCC[C@@H](C)[C@@H]1CC[C@@]2(C)C[C@H]3C(C)=CC(=O)[C@@H]3/C(C=O)=C\C[C@H]12
active: [1] 44 µM | [2] 6.66 µM | [3] 7.49 µM | [4] 2.66 µM | [5] 7.49 µM | [6] 3.72 µM | [7] 10.6 µM | [8] 9.35 µM | [10] 10.5 µM
inactive: [9] | [14] | [15] | [19]

C=CC(=C)CC[C@]1(C)[C@H]2C[C@H](OC(=O)C(C)CC)C=C3[C@H](OC(C)=O)O[C@H](OC(C)=O)[C@@]32[C@H](OC)C[C@@H]1C (stereo partly drawn)
active: [1] 32.1 µM | [2] 3.44 µM | [3] 2.17 µM | [4] 0.769 µM | [5] 3.43 µM | [6] 1.52 µM | [7] 5.45 µM | [8] 4.29 µM | [10] 7.62 µM | [11] 8.55 µM | [12] 12.1 µM | [13] 4.86 µM | [15] 19.9 µM | [17] 15.2 µM | [18] 3.96 µM | [19] 60.6 µM | [20] 6.76 µM

Reference: PubChem BioAssay (NCATS)
